In the library only some 4.6% were active in any assay of this set; here they are far more common.
D1 ag: activates the human D1 dopamine receptor; activation, % at 2 µM; HEK293 T-REx D1 cells, calcium flux, agonist mode; 360,000 tested, 1% active
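Inducible HEK293 T-REx D1 cells, force-coupled to calcium signalling, were plated at 4000 cells/well with tetracycline and held overnight at 30 C. After no-wash calcium dye loading, compound-evoked calcium rise over 180 s flagged agonists.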
D1 antag: antagonists of human D1 dopamine receptor. P21728. HEK293 TREx D1 cells, calcium flux, dopamine EC80; stronger effect = lower value. activity change, negative = inhibition, % at 10 µM. 360,000 tested, 3.2% active. AID 504652; in the data active means activity change below about -30%
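Calcium flux readout: force-coupled, inducible Hek293 Trex D1 line, cells induced overnight at 30 C with tetracycline, dye-loaded 30–90 min at RT. Antagonism scored against EC80 dopamine challenge given 180 s after compound.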
D1 PAM: potentiators of human D1 dopamine receptor; potentiation, % at 10 µM; AID 504651; 360,000 tested, 0.036% active; HEK293 TREx D1 cells, calcium flux, dopamine EC20 potentiation; P21728; in the data active means potentiation above about 30%
TRHR ag: agonists of human TRH receptor; 360,000 tested, 0.18% active; activation, % at 2 µM; P34981; TRHR cells, calcium flux fluo-8, FDSS agonist mode
Target sequence (P34981 whole entry, looked up): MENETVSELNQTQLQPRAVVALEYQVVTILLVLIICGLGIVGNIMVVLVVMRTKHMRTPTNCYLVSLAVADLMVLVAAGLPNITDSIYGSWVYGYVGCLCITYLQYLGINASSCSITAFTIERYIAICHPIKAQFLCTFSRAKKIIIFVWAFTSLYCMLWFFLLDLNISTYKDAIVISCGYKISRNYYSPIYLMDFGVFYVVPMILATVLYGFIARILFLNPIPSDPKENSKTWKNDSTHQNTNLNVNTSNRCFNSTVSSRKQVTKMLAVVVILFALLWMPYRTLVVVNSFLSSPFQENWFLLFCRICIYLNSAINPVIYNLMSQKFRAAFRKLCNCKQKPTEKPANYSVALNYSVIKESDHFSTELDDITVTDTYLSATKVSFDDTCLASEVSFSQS
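Read-out: compound-evoked intracellular calcium rise in TRHR cells, fluo-8 dye, kinetic FDSS fluorescence at 1 s/cycle following a 10-cycle baseline. Cells cultured overnight before dye loading (30 min–1.5 h, RT).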
TRHR enhancer: TRH receptor (human) allosteric enhancement; P34981; TRHR cells, fluo-8 calcium fluorescence, EC20 TRH enhancement; enhancement, % at 2 µM; 360,000 tested, 0.66% active; AID 493056; in the data active means enhancement above about 30%
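TRHR-expressing cells loaded with fluo-8 calcium dye were read kinetically (ex 480/em 530) during compound addition, then stimulated with an EC20 of TRH (10 nM final). Enhancement of the Gq-mediated intracellular calcium response was scored.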
Hits are given with their value; . = inactive; / = no result shown. Unless noted, no stated cut-off is given here; in the data, active means activation above about 30%; inactive means the rest.

SMILES | D1 ag | D1 antag | D1 PAM | TRHR ag | TRHR enhancer
O/N=C/c1cn(-c2ccccc2)nc1-c1cccnc1 | . | . | . | . | .
Cc1ccc2c(c1)N(C(=O)CCC(=O)NCCCN1CCOCC1)CC(C)O2 (stereo unspecified) | . | . | . | . | .
Cc1cc2oc(C(=O)N(Cc3ccco3)Cc3ccccc3Cl)c(C)c2cc1C | . | . | . | . | 41
O=C(CCN1C(=O)c2ccccc2S1(=O)=O)Nc1ccc(Cl)cc1 | . | -52 | . | . | .
COc1cccc(CN2CCCC(C(=O)N3CCCCC3)C2)c1OC (stereo unspecified) | . | . | . | . | 32.5
COc1cc(N2CCCC2)c(OC)cc1/C=C(/C#N)c1cccc(F)c1 | 55.8 | . | . | . | .
CCCN(C(=S)Nc1ccccc1)C1CCS(=O)(=O)C1 (stereo unspecified) | . | . | . | . | .
CCOC(=O)c1c(C)oc2nc(C)nc(NCCc3ccc(S(N)(=O)=O)cc3)c12 | . | . | . | . | .
CC(C)c1ccc(NC(=O)C(Cc2ccccc2)n2cccc2)cc1 (stereo unspecified) | . | . | . | . | .
COC(=O)CSc1n[nH]c(-c2cccnc2)n1 | . | -33.7 | . | . | .
CC(=O)c1ccc(OCc2cc(C(=O)N3CCC(Oc4ccccc4C)CC3)no2)cc1 | . | -53 | . | . | .
COc1ccccc1N1CCN(C(=O)C2CCN(S(=O)(=O)Cc3ccccc3)CC2)CC1 | . | . | . | . | .
Cc1ccc(OCC(=O)NCC(=O)OCc2cc(=O)n3nc(C)sc3n2)cc1 | . | . | . | . | .
CCN(c1ccccc1)S(=O)(=O)c1ccc(C(=O)N(CCCN(C)C)c2nc3c(C)cccc3s2)cc1 | . | . | . | . | .
CCCCNS(=O)(=O)c1ccc(N2CCCCS2(=O)=O)cc1 | . | . | . | . | .
COc1cc(/C=N/NC(=O)C[n+]2ccccc2)cc(OC)c1OC(C)=O | . | -79 | . | . | .
COc1ccc(CCNC(=O)CCc2c(C)nc3c(-c4ccc(F)cc4)c(C)nn3c2C)cc1OC | . | . | . | . | .
N=c1n(CCN2CCCCC2)c2ccccc2n1CC(O)COc1ccc(Cl)cc1Cl (stereo unspecified) | 194.9 | . | . | . | .
COc1ccccc1N1CCN(C(=O)Cn2c(=O)n3nc(-c4ccc(C)cc4)nc3c3ccccc32)CC1 | . | / | . | . | .
O=C(COC(=O)COc1ccccc1[N+](=O)[O-])Nc1ccccc1Br | . | -43.2 | . | . | .
S=c1[nH]nc(Nc2cccc3ccccc23)s1 | . | -32.6 | . | . | .
O=C(CCN1C(=O)S/C(=C\C=C\c2ccccc2)C1=O)Nc1ccc(O)cc1 | . | -38.4 | . | . | .
COc1cc(CNCCN(C)C)c(Br)cc1OCC(=O)NCc1ccccc1 | . | -34 | . | . | .
Cc1ccc(C)c(OCCSc2nc3ccccc3n2CC(=O)N2CCOCC2)c1 | . | . | . | . | .
CCOC(=O)C1=C(C)N=c2s/c(=C\c3ccc(OCC(=O)O)cc3)c(=O)n2C1c1ccc(Cl)cc1 (stereo unspecified) | 38 | . | . | . | .
SMILES | D1 ag | D1 antag | D1 PAM | TRHR ag | TRHR enhancer
O=Nc1c(O)n(Cc2cccc(C(F)(F)F)c2)c2ccccc12 | 68.9 | . | . | . | .
Cc1ccc(NC(=S)NC2CC3CCCC(C2)N3Cc2cccs2)cc1 (stereo unspecified) | . | -86.8 | . | . | .
COc1ccc(C2=Nc3ccccc3NC(c3cccs3)=N2)cc1 | . | . | . | . | .
CCc1nnc(NC(=O)CSc2nnc(C(C)NC(=O)c3ccccc3)n2C)s1 (stereo unspecified) | . | . | / | . | .
O=C(Nc1cccc(S(=O)(=O)C(F)F)c1)c1ccc(Cl)c(S(=O)(=O)N2CCOCC2)c1 | . | -34.2 | . | . | .
O=C(Nc1ccc(N2CCOCC2)c(Cl)c1)c1ccc2c(c1)OCCO2 | . | . | . | . | .
O=C(CCN1C(=O)C2C3CCC(C3)C2C1=O)OCC(=O)c1ccc(Br)cc1 (stereo unspecified) | . | -31 | . | . | .
CCOc1ccc(C(=O)Nc2ccc(S(=O)(=O)N3CCN(C)CC3)cc2)cc1 | . | . | . | . | .
O=C1NC(=O)[C@@H]2C3c4ccccc4C=CN3[C@H](C(=O)c3cccs3)[C@H]12 (stereo partly specified) | . | -70 | . | . | .
COc1ccc(C)cc1NC(=O)c1ccccc1NS(=O)(=O)c1ccc(Cl)s1 | . | -31 | . | . | .
CCO/N=C/C(=O)Nc1ccc(F)cc1F | . | -74.5 | . | . | .
Cc1ccc(CCNC(=O)CCc2cn(Cc3ccccc3C)c3ccccc23)cc1 | . | . | . | . | .
Cc1cc(NC(=O)CCC(=O)N(CC(=O)NC2CCCC2)c2ccc(F)c(Cl)c2)no1 | . | . | / | . | .
C=CCOC(=O)C1=C[C@@H](c2coc3ccccc3c2=O)C[C@@H](OCc2ccc(CO)cc2)O1 | . | -48.7 | . | . | .
Cn1nnnc1Sc1ncnc2scc(-c3cccc(N)c3)c12 | . | . | . | . | .
CN(C)c1ccc(NC(=O)CC(NCc2cccnc2)C(=O)O)cc1 (stereo unspecified) | . | . | . | . | .
O=C(NCCS(=O)(=O)c1ccc(Br)cc1)c1ccc(Cl)cc1Cl | . | -39 | . | . | .
COc1ccc(C(=O)NNC(=O)C(=O)NC2CCCCC2)cc1 | . | -46 | . | . | .
Cc1ccc(N2C(=O)CSC23C(=O)N(CC(=O)Nc2ccc(C(C)C)cc2)c2ccccc23)cc1C (stereo unspecified) | . | . | . | . | .
Clc1cccc(-n2ncc3c(NCCCN4CCOCC4)ncnc32)c1 | . | -77 | . | . | .
Cc1nc2ccccc2n1S(=O)(=O)c1ccc(Br)cc1 | . | -44 | . | . | .
CCN(CCCNC(=O)c1cc(Nc2ccccc2OC)nc2ccccc12)c1cccc(C)c1 | . | -35 | . | . | .
O=C(NCc1ccccc1Cl)c1ccc2c(c1)ncn2-c1cccc(F)c1 | . | . | . | . | .
O=C(Nc1ccc(Cl)c(Cl)c1)N1CCCCCC1 | . | . | . | . | .
OC(CNC1Cc2ccccc2C1)COc1ccc(Cl)cc1 (stereo unspecified) | 39.6 | . | . | . | .
CCC(=O)Nc1ccc(OCc2nnc3c4ccccc4c(C)nn23)cc1 | . | . | . | . | .
COC(=O)c1ccc(NC(=S)NCCc2cccc(C)c2)cc1 | . | . | . | . | .
Cc1nnsc1NC(=O)OCCCl | . | . | . | . | .

Assay outcomes from PubChem BioAssay.
